Assay outcomes as filed in PubChem.
Shown are actives, neighbours in structure and some others; about 21% of the full set was active somewhere.
DRD3 agonist: activates the human D3 dopamine receptor. 0.58% of 410,000 active. P35462. D3R DiscoveRx beta-arrestin cells, luminescence, 90 min. max activation, %; in the data active means max activation above about 30%; further: 0% is about no effect
Target sequence (P35462 whole entry, looked up): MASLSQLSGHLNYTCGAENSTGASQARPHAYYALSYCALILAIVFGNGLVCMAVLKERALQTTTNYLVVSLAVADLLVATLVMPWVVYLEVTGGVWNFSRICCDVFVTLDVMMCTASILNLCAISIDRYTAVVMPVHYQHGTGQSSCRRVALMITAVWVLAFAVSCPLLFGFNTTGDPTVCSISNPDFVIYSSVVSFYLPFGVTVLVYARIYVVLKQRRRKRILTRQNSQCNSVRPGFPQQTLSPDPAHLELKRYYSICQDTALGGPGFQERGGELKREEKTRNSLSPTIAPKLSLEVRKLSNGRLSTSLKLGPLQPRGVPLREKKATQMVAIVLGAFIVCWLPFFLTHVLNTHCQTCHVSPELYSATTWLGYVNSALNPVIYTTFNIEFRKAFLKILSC
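Cells at 1500/well, incubated overnight, then treated with pinned compounds (dopamine as control) for 90 min at 37 degrees C. DiscoveRx reagent added for 30 - 60 minutes at room temperature; luminescence read.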
DRD3 antagonist: antagonists of human D3 dopamine receptor; P35462; D3R cells, DiscoveRx beta-arrestin luminescence, antagonist mode; active compounds read low; max response, negative = inhibition, %; 2.5% of 360,000 active; in the data active means max response below about -50%; inconclusive means no clear call, values can overlap the other calls; further: on the % scale 0 is the no-effect control and ±100 the full control effect
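Cells expressing the human receptor were seeded at 1500 cells/well, incubated overnight at 37 degrees C in 5% CO2, then exposed to library compounds with dopamine controls for 90 minutes at 37 degrees C before luminescent detection.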
DT40 TDP1 CPT: growth inhibition of DT40 Tdp1-/-;hTDP1 cells with camptothecin (screen for TDP1 inhibitors); 12% of 420,000 active; Potency, µM (titrated, usually from 46.2 µM), for the others: at the top dose activity change, negative = growth inhibition, hits mostly inhibitors; AID 686979; chicken DT40 Tdp1-/-;hTDP1 cells + 20 nM CPT, ATP luminescence, 48 h; further: potency means the concentration at half of the fitted maximal effect; on the % scale 0 is the no-effect control and ±100 the full control effect; nearly all actives have a fitted effect of over 55% in size
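Cell growth measured by CellTiter-Glo luminescence after a minimum 48 h, 37 C compound exposure with 20 nM CPT in Tdp1-knockout DT40 cells stably expressing hTDP1, seeded 400/well; qHTS titration format.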
ClpP mod: qHTS Assay for Activators of ClpP | 1.9% of 340,000 active | Potency, µM (highest dose often 57.5 µM), inactives show at the highest dose activity change, negative = active | AID 651965, 2013 | purified B. subtilis ClpP, FRET peptide cleavage, 20 min; active means well fitted falling curve with a large enough effect; inconclusive means small, poorly fitted or top-dose-only effect; inactive means no such curve, though single readings can be large or run the other way; further: potency means the concentration at half of the fitted maximal effect; the source files actives as falling curves though it sought activators and does not explain the sign; nearly all actives have a fitted effect of over 65% in size
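Buffer: 100 mM Tris/HCl pH8, 100 mM KCl, 0.05% low protease BSA, 2.5% glycerol, 0.01% Tween-20. ClpP 10 microg/mL final; 20 min RT; delta FRET normalized to ADEP and DMSO controls.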
TDP1 cell noCPT: qHTS for Inhibitors of human tyrosyl-DNA phosphodiesterase 1 (TDP1): qHTS in cells in absence of CPT; 15% of 420,000 active; DT40 Tdp1-/- hTDP1 cells, no CPT, ATP luminescence, 48 h; Potency, µM (highest dose often 46.2 µM), without a hit: at the top dose activity change, negative = growth inhibition, actives largely listed as inhibitors; further: potency means the concentration at half of the fitted maximal effect; on the % scale 0 is the no-effect control and ±100 the full control effect; nearly all actives have a fitted effect of over 55% in size
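Seeded 400 DT40-hTDP1 cells/well (vehicle DMSO, no 20 nM CPT); pinned compounds; ≥48 hr at 37 °C; CellTiter-Glo luminescence as viability measure.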
IL-1B inflam inh: blocks inflammasome-driven IL-1 beta release | 4.7% of 360,000 active | AID 743279 | THP-1 LPS/ATP IL-1B secretion, AlphaLISA, 16 h; active compounds read low | activity change, % at 57.5 µM; in the data active means activity change below about -50%; inconclusive means mostly about -30% to -49%; further: on the % scale 0 is the no-effect control and ±100 the full control effect
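THP-1 cells pretreated 1 hr with compounds (up to 57.5 uM final), then stimulated with LPS (250 ng/mL final) plus ATP (1.25 mM final); secreted IL-1B measured by AlphaLISA after 16 hr, decreased signal indicating inhibition.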
* marks the source's active call; other numbers are inactive results; i = inactive; u = inconclusive; x = no result given. Unless noted, the call rests on the fitted dose curve; in most records, active means well fitted inhibition curve with a large enough effect; inconclusive means small, poorly fitted or top-dose-only effect; inactive means flat fitted curve, though single readings scatter.

SMILES	DRD3 agonist	DRD3 antagonist	DT40 TDP1 CPT	ClpP mod	TDP1 cell noCPT	IL-1B inflam inh
CCOc1ccc([N+](=O)[O-])c(N)c1	-3	-15	-2%	-1%	-27%	0
CC(C)OCCCNC(=O)c1cc2c(-c3ccc(Cl)cc3)nn(C)c2s1	-7	x	u	4%	21µM*	x
NC(=O)Cn1cc(/C=N\NS(=O)(=O)c2ccc(F)cc2)c2ccccc21	-4	8	-3%	1%	23µM*	i
COc1ccc(OC2C(=O)N(Cc3ccc4c(c3)OCO4)C2c2sccc2C)cc1 (stereo not drawn)	34*	39	u	0%	u	u
O=C(O)C(Cc1ccccc1-c1ccccc1)C(=O)O	2	3	12%	0%	3%	19
O=C1CC(c2cccc(Cl)c2Cl)c2cc3c(cc2N1)OCCO3 (stereo not drawn)	-8	x	u	-6%	21µM*	x
Cc1cccc(/C=C2\Sc3ccc(C(=O)N4CCC(C)CC4)cc3N(C)C2=O)c1	-12	-24	u	0%	u	-54*
O=C1NN=C(CSc2n[nH]c(=S)s2)CS1	1	-10	-17%	2%	-28%	32
Cc1c(C(=O)NCc2ccc3c(c2)OCCO3)sc(=O)n1Cc1ccc(S(=O)(=O)N(C)C)cc1	2	24	18µM*	-1%	15µM*	-14
O=C1Cc2ccccc2Sc2c(OCCN3CCCCC3)cccc21	-31	-65*	u	-6%	u	-72*
COC(=O)Cc1c(C)c2ccc3c(c2oc1=O)CN(Cc1ccccc1OC)CO3	-18	x	u	58%	u	x
O=S(=O)(NCC(c1ccco1)N1CCN(c2ccccc2)CC1)c1ccccc1 (stereo not drawn)	-16	x	u	-4%	u	x
CC(=O)Nc1c(C)ccc(S(N)(=O)=O)c1C	10	10	-19%	x	12%	-4
O=C(N/N=C/c1cc(Cl)c(O)c(Cl)c1)c1cc2c(ccc3ccccc32)o1	-7	3	u	u	u	-15
CS(=O)(=O)c1ncc(N(Cc2ccco2)Cc2cccs2)c(C(=O)Nc2ccccc2F)n1	2	x	u	-3%	21µM*	x
COc1ccc(C(C)(O)c2nc(-c3ccccc3C)cs2)cc1 (stereo not drawn)	-9	-21	6.5µM*	-5%	5.8µM*	65
O=C(Cc1ccc(F)cc1)N1CCC(c2nc3c(nnn3Cc3ccc(Cl)cc3)c(=O)[nH]2)CC1	-20	x	u	5%	u	x
O=C(CN1CCOCC1)N/N=C/c1cc2ccccc2nc1Cl	-6	6	u	-3%	u	-10
Cc1cccc(C(=O)Nc2ccccc2C(=O)OCc2c(C)noc2C)c1	-7	14	-16%	u	u	-57*
CN(Cc1ccccc1)C(=O)c1ccc(NC(=O)Cc2cccc(NC(=O)C3CCCN(C(=O)C4CCCCC4)C3)c2)cc1 (stereo not drawn)	5	0	u	-4%	u	19
CC(C(=O)O)c1ccc(/C=C2\CCCCC2=O)cc1 (stereo not drawn)	-6	x	-15%	x	-7%	x
CCCc1cc(=O)oc2c3c(cc(OCC(=O)NCCN4CCOCC4)c12)OC(C)(C)CC3	-48	-56*	u	5%	u	u
COc1cc(C(CC(=O)Nc2cc(C)ccc2C)N2Cc3ccccc3C2=O)cc(OC)c1OC (stereo not drawn)	-1	x	-17%	3%	u	x
CSc1ccc(C2C(C#N)=C(N)Oc3c2ccc(=O)c2c(C)oc(C)c32)cc1 (stereo not drawn)	-13	-51*	18µM*	1%	16µM*	-8
